The source of these data is PubChem BioAssay (NCATS).

Records with an inconclusive call do not appear. The source made the active and inactive calls. Unless noted, calls follow the shape of the dose curve; as a rule, active = well fitted curve in the direction sought with a large enough effect; inconclusive = small, poorly fitted or top-dose-only effect, or another doubt; inactive = no such curve, though single readings can be large; an effect the other way counts as inactive or inconclusive.

The nature of assay [1]: qHTS to identify inhibitors of the type 1 interferon - major histocompatibility complex class I in skeletal muscle: primary screen against the NCATS Mechanism Interrogation Plate v5.0 (MIPE) Libary (AID 1347411). Also: nearly all actives have a fitted effect of over 65% in size. Also: potency is read from the fitted curve at half-maximal effect.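 As to activity change, negative = inhibition: plate controls were vehicle for no effect and reference inhibitor for full effect.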 In a few lines: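 HLA-B HiBit myoblasts, dexamethasone-free medium + 4 ng/ml IFN-b, 24 h compound, 11-pt 1:3 from 46 uM final. Readout: Nano-Glo HiBiT lytic luminescence after 10 min lysis, RT.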

Assay [2] in a line: Primary qHTS for inhibitors of nuclear receptor binding SET domain protein 2 (NSD2) in an isogenic RCH-ACV NSD2 p.E1099K mutant (9B) (AID 1645876). Also: nearly all actives have a fitted effect of over 70% in size. Also: potency is read from the fitted curve at half-maximal effect.
Assay [3] in a line: Primary qHTS for inhibitors of nuclear receptor binding SET domain protein 2 (NSD2) in an RCH-ACV wild type WT cells (2C) (AID 1645877). Also: nearly all actives have a fitted effect of over 70% in size. Also: potency is read from the fitted curve at half-maximal effect.
The nature of assay [4]: NCATS anti-infectives library activity on HEK293 viability as a counter-qHTS vs the C. elegans viability qHTS (AID 1745854). Also: % is scaled to controls: 0 for no effect and ±100 for the full control effect. The essentials:
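CellTiter-Glo luminescence, read on a CCD imager, scored viability of HEK293 cells after 24 hr compound exposure at 37C. Library tested in several concentrations, 1:5 steps, up to 41.7 uM; digitonin served as control.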

The target in assay [5] is Glutathione peroxidase 1 (Homo sapiens) (UniProt P07203). Description: Primary qHTS Assay for Inhibitors of Recombinant Selenoprotein Glutathione Peroxidase 1 (GPX1) (AID 1845191). Also: nearly all actives have a fitted effect of over 65% in size. The essentials: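 GPX1 10 nM, GR 100 nM, GSH 1 mM, NADPH 0.5 mM, CHP 0.5 mM (final). 30-min cpd preincubation, RT. Ex340/Em450 read t=0, t=15 min.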
For assay [6], the target named is Phospholipid hydroperoxide glutathione peroxidase GPX4 (Homo sapiens) (UniProt P36969). Put plainly: Primary qHTS Assay for Inhibitors of Recombinant Selenoprotein Glutathione Peroxidase 4 (GPX4) (AID 1845192). Also: nearly all actives have a fitted effect of over 65% in size. As to activity change, negative = inhibition: % is scaled to controls: 0 for no effect and ±100 for the full control effect. Conditions: outcome: dose series up to 50 µM unless noted. The essentials:
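qHTS, GR-coupled: GPX4 200 nM + cpd 30 min RT → GSH 1 mM, NADPH 0.5 mM, GR 100 nM → CHP 0.5 mM start; fluor 340/450 at t0 and t15 min; no-enzyme wells as control.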

Assay [7] in a line: qHTS drug screen for cell cycle checkpoint inhibitors in PARPi-resistant BRCA-mutant ovarian cancer cell lines. (AID 1963452; calls by dose curve; also: potency is read from the fitted curve at half-maximal effect). Conditions: PEO1/OlaR viability, CellTiter-Glo luminescence, 96 h; for Z-AUC: stronger effect = lower value. The essentials:
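PEO1, PEO4 and PEO1/OlaR ovarian cancer cells, 600 per well, exposed 96 h at 37C to a dilution series. Viability read by CellTiter-Glo luminescence, normalized to DMSO and empty wells; activity summarized as Z-AUC.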

Assay [8] in a line: Viability counterscreen for antagonist of constitutive androstane receptor (CAR) against the NCATS DSHEA and TCM libraries (AID 1794837).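 Also: compound exposure lasted 24 h before viability reading; 0% is about no effect.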 In a few lines:
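Cell viability, CellTiter-Fluor, Ex/Em 405/540 nm, 1 h at 37C. HepG2-CYP2B6-hCAR, 2,500 cells/well; cpds + CITCO 48 uM final (antagonist mode), 24 h, 37C/5% CO2.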

In assay [9] the target is Nuclear receptor subfamily 1 group I member 3 (Homo sapiens) (UniProt Q14994). Put plainly: Primary qHTS for agonist of constitutive androstane receptor (CAR) against the NCATS DSHEA and TCM libraries (AID 1794839).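 Also: HepG2 cells expressing human CAR with a CYP2B6 reporter plus PK11195 antagonist; 0% is about no effect.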 In a few lines:
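Luminescence from ONE-Glo luciferase was the agonist read-out in HepG2-CYP2B6-hCAR cells exposed 24 h to test substances. Wells also held the CAR antagonist PK11195 at 0.75 µM final. Viability was by CellTiter-Fluor fluorescence.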

Assay [10] is described as follows: HepG2 viability counterscreen (readout 2: ATP content) against the NCATS DSHEA and TCM libraries (AID 1794840). Also: 0% is about no effect. In a few lines: (§1)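 1,000 HepG2 cells/well, 4 h attach; compounds ~24 h, 37C/5% CO2. Readout 1: GF-AFC 25 uM final, 30 min, fluorescence 380/510 nm. Readout 2: CellTiter-Glo, 30 min RT, luminescence.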
The nature of assay [11]: HepG2 viability counterscreen (readout 1: protease activity) against the NCATS DSHEA and TCM libraries (AID 1794841).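 Also: cells exposed to compounds for about 24 h before the protease read; 0% is about no effect.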 In a few lines: as §1
Assay [12] deals with Cytochrome P450 2D6 (Homo sapiens) (UniProt P10635). Description: qHTS for inhibitors of CYP2D6 against the NCATS DSHEA and TCM libraries (AID 1919972). Also: % is scaled to controls: 0 for no effect and ±100 for the full control effect. In a few lines:
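qHTS, concentration–response format with most substances from 19.5 nM. CYP2D6 + pro-luciferin substrate, 15 min with compound, then 1x NADPH regen, 30–45 min RT dark. Glo detection 30 min, luminescence. Quinidine control.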

Assay [13] has as its target Cytochrome P450 2C9 (Homo sapiens) (UniProt P11712). Put plainly: qHTS for inhibitors of CYP2C9 against the NCATS DSHEA and TCM libraries (AID 1919973).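 Also: luminogenic pro-luciferin CYP2C9 substrate turned into luciferin with NADPH regeneration; % is scaled to controls: 0 for no effect and ±100 for the full control effect.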 The essentials:
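Substances were tested against enzyme with a pro-luciferin substrate; minus-enzyme wells served as background. After NADPH-initiated oxidation (30-45 min, RT), light was generated with P450-Glo reagent.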

For assay [14], the target named is Cytochrome P450 1A2 (Homo sapiens) (UniProt P05177). Put plainly: qHTS for inhibitors of CYPIA2 against the NCATS DSHEA and TCM libraries (AID 1919976). Also: potency is read from the fitted curve at half-maximal effect. The settings on record: recombinant CYP1A2 enzyme activity, luminescence. The essentials: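 Luminescence read-out: pro-luciferin converted to D-luciferin by CYP1A2, detected with P450-Glo reagent after 30 min RT. Enzyme plus substrate got compounds for 15 min RT; NADPH regeneration solution (final 1x) started a 30-45 min reaction, light-protected.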

Assay [15] is described as follows: Dual reporter qHTS for agonist of Pregnane X Receptor (hPXR) against the NCATS DSHEA and TCM libraries: Fluorescence readout (AID 1920058). Also: 0% is about no effect. In a few lines:
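Fluorescence read-out for cell viability: CellTiter-Fluor, 1 h at 37 °C, Ex/Em 405/540 nm. This followed ~24 h treatment of hPXR-Luc HepG2 cells with substances in agonist mode.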

The target in assay [16] is Nuclear receptor subfamily 1 group I member 2 (Homo sapiens) (UniProt O75469). Description: Dual reporter qHTS for antagonist of Pregnane X Receptor (hPXR) against the NCATS DSHEA and TCM libraries: Luminescence Readout (AID 1920060).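 Also: HepG2 cells carrying hPXR luciferase reporter stimulated with rifampicin at 2 µM; 0% is about no effect.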 The essentials: (§2)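 HepG2 hPXR-Luc, 2000 cells/well, charcoal-stripped FBS medium; 5 h attach; RIF 2 uM final; 24 h 37C/5% CO2; CellTiter-Fluor 1 h, fluor 405/540; ONE-Glo 30 min RT, lum.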

Assay [17] can be described thus: Dual reporter qHTS for antagonist of Pregnane X Receptor (hPXR) against the NCATS DSHEA and TCM libraries: Fluorescence Readout (AID 1920061). Also: 0% is about no effect. In a few lines: as §2
Assay [18] has as its target Catechol O-methyltransferase (Homo sapiens) (UniProt P21964). Description: Confirmatory Screen for Target Class Profiling of Small Molecule Inhibitors of Methyltransferases (AID 1745852). Conditions: MTase-Glo luminescence, SAH detection, recombinant enzyme; measured here: COMT max response; stronger effect = lower value.
Assay [19] addresses Guanidinoacetate N-methyltransferase (Homo sapiens) (UniProt Q14353). The description is as above. Conditions: MTase-Glo luminescence, SAH detection, recombinant enzyme; activity change, negative = inhibition: at 57.3 µM (top of the series).
For assay [20], the target named is Nicotinamide N-methyltransferase (Homo sapiens) (UniProt P40261). Described as above. Conditions: MTase-Glo luminescence, SAH detection, recombinant enzyme; measured here: NNMT max response; stronger effect = lower value.
The target of assay [21] is Phenylethanolamine N-methyltransferase (Homo sapiens) (UniProt P11086). The description is as above. Conditions: MTase-Glo luminescence, SAH detection, recombinant enzyme; measured here: PNMT max response; stronger effect = lower value.
Where [22] appears, read: measured here: PEO1 parental Z-AUC.

Chain of Phospholipid hydroperoxide glutathione peroxidase GPX4 (Homo sapiens) (P36969 whole entry, looked up): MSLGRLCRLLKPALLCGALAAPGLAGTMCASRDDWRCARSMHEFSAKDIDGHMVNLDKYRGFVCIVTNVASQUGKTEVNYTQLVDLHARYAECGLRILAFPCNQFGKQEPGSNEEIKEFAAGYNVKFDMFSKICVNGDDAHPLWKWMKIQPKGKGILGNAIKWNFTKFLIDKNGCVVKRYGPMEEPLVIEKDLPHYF
Chain of Glutathione peroxidase 1 (Homo sapiens) (P07203 whole entry, looked up): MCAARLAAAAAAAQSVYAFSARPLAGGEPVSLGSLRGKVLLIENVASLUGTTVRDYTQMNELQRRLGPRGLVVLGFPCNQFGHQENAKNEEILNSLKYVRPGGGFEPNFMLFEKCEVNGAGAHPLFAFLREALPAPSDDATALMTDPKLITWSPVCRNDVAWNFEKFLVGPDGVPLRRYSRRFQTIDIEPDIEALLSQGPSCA
Chain of Catechol O-methyltransferase (Homo sapiens) (P21964 whole entry, looked up): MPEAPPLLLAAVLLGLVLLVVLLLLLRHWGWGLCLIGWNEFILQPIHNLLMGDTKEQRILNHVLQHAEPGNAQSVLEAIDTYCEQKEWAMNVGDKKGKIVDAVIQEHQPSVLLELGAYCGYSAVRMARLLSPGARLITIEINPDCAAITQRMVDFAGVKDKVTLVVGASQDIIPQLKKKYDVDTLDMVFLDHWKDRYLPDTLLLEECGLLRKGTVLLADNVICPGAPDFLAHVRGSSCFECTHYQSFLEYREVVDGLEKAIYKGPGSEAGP
Chain of Cytochrome P450 2D6 (Homo sapiens) (P10635 whole entry, looked up): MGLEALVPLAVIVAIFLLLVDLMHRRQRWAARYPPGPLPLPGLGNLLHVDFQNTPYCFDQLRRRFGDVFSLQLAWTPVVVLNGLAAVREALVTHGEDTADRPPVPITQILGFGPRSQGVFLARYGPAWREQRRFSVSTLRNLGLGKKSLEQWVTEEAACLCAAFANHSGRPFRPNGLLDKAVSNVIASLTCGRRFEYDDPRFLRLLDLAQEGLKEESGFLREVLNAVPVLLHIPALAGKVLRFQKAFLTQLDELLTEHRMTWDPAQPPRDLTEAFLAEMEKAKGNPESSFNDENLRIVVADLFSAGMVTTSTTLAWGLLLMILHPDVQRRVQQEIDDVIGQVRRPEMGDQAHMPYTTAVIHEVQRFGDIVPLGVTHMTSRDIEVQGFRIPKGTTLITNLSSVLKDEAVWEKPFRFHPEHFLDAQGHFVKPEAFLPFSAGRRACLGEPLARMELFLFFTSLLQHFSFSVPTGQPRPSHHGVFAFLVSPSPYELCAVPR
Chain of Nuclear receptor subfamily 1 group I member 2 (Homo sapiens) (O75469 whole entry, looked up): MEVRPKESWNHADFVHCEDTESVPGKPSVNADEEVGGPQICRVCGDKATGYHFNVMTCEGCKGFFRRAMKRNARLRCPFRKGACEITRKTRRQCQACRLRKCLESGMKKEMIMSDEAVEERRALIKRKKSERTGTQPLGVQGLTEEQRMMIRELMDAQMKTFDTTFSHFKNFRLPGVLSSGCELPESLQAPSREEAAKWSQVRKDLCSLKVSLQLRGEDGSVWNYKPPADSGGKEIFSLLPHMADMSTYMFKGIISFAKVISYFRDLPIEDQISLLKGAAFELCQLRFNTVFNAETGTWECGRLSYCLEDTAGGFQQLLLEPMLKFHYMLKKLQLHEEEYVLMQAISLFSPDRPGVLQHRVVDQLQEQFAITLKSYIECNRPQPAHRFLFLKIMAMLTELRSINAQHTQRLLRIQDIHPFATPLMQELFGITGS
Chain of Nicotinamide N-methyltransferase (Homo sapiens) (P40261 whole entry, looked up): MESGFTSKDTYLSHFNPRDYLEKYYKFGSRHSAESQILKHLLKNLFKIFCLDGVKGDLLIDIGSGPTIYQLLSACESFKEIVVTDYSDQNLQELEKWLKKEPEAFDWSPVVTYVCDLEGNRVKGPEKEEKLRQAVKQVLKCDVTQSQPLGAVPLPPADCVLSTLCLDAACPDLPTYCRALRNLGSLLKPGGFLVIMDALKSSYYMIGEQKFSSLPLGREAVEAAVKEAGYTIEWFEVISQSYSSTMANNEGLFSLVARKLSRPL
Chain of Cytochrome P450 2C9 (Homo sapiens) (P11712 whole entry, looked up): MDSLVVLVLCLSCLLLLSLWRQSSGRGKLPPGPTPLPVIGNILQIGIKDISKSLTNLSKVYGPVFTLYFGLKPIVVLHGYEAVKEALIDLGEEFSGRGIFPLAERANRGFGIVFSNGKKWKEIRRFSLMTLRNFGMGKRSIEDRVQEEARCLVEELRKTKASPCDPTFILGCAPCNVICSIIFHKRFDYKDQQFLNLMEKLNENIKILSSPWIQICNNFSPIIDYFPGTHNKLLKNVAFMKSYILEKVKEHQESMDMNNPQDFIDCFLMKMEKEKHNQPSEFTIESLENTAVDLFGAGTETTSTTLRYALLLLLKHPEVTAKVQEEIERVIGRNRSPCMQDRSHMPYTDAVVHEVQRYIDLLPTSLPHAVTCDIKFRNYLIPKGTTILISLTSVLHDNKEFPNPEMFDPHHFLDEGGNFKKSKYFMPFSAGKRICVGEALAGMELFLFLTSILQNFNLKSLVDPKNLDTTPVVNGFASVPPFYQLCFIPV
Chain of Phenylethanolamine N-methyltransferase (Homo sapiens) (P11086 whole entry, looked up): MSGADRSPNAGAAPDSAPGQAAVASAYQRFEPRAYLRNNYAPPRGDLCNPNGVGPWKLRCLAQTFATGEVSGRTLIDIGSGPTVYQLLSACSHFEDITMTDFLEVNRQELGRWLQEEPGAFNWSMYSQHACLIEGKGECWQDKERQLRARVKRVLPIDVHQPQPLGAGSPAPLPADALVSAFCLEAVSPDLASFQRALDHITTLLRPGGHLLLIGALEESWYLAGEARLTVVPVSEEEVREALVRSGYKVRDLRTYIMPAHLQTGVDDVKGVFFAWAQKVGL
Chain of Nuclear receptor subfamily 1 group I member 3 (Homo sapiens) (Q14994 whole entry, looked up): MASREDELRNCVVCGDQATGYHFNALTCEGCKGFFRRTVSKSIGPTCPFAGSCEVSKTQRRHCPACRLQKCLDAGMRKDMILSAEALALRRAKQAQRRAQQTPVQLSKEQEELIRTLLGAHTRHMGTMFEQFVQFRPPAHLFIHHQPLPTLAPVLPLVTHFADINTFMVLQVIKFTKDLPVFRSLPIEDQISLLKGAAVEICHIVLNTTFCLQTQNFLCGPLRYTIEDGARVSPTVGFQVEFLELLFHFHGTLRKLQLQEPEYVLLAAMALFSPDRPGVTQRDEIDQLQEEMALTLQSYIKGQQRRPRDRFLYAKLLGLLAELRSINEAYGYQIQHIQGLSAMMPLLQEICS
Chain of Cytochrome P450 1A2 (Homo sapiens) (P05177 whole entry, looked up): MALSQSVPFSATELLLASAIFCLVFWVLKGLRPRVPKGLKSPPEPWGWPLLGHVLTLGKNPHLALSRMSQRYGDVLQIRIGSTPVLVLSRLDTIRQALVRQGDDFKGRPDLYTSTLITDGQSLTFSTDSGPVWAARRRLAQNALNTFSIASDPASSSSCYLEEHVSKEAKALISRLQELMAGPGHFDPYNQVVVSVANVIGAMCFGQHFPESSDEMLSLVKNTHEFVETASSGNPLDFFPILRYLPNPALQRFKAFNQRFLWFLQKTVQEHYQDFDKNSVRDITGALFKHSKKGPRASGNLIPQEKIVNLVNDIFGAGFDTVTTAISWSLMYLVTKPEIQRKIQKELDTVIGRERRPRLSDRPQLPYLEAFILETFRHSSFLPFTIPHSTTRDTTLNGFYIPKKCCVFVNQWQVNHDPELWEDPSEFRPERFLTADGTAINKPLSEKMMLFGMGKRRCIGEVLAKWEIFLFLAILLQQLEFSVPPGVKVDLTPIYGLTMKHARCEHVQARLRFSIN

On to `NC1=N[C@@]2(c3cc(NC(=O)c4ccc(F)cn4)ccc3F)COC[C@H]2CS1`, for which the Potency result in assay [1], in assay [2], in assay [3], in assay [4], in assay [5] and in assay [6] was “inactive” throughout. Moreover, the Z-AUC in [7] was 1.41 (inactive); in assay [7] (setting [22]), 0.672; in assay [7] (measured here: PEO4 Z-AUC) it was 0.598.
In the case of `C=C1C[C@@H]2CC[C@@]34C[C@H]5O[C@H]6[C@@H](O3)[C@H]3O[C@H](CC[C@@H]3O[C@H]6[C@H]5O4)CC(=O)C[C@@H]3[C@@H](OC)[C@@H](C[C@H](O)CN)O[C@H]3C[C@H]3O[C@@H](CC[C@@H]1O2)C[C@@H](C)C3=C`, in assay [1], the activity change, negative = inhibition is -7.19% [at 8.44 µM] (inactive). For the same molecule, the Potency in assay [2] is 0.0014 µM (active); in assay [3] it was 0.0011 µM (active); in assay [7] it was 0.0089 µM (active). Besides, the Potency entry in [5] and in assay [6] was “inactive” each time. The values for the Z-AUC in assay [7] (setting [22]) and in assay [7] (measured here: PEO4 Z-AUC) were -3.01 and -2.65, respectively.
Take `Cc1c(-c2ccc(-c3ccccc3F)cc2)nc2ccc(F)cc2c1C(=O)O`: the Potency entry in assay [1], in assay [4], in assay [5] and in assay [6] was “inactive” each time. Moreover, the Potency in assay [2] is 0.105 µM (active); in [3], 0.148 µM (active); in assay [7], 2.75 µM (active). For the same molecule, the Z-AUC is -1.54 in [7] (setting [22]) and -1.34 in assay [7] (measured here: PEO4 Z-AUC).
With `C[C@H]1[C@H](C)CC[C@]2(C(=O)O)CC[C@]3(C)C(=CC[C@@H]4[C@@]5(C)CC[C@H](O)C(C)(C)[C@@H]5CC[C@]43C)[C@H]12`, the Potency entry in assay [1], in [2], in assay [3], in assay [5], in [6] and in [12] was “inactive” in each case. For the same molecule, the Potency entry in assay [13] was “inactive”. Further, the outcome in [8], in assay [9], in [10], in assay [11], in assay [15] and in [16] was “inactive” throughout. Moreover, the outcome in assay [17] is “inactive”. Moreover, the Potency in assay [14] was 3.55 µM (active). The Z-AUC is 0.556 (inactive) in assay [7], 0.879 in [7] (setting [22]) and 0.501 in assay [7] (measured here: PEO4 Z-AUC).
`c1ccc(CNCc2ccc(CN3CCCNCCNCCCNCC3)cc2)nc1`: the Potency entry in [1], in assay [2], in assay [3], in [4] and in assay [6] was “inactive” in each case. Besides, the Z-AUC was 1.17 (inactive) in [7], 1.27 in assay [7] (setting [22]) and 1.11 in assay [7] (measured here: PEO4 Z-AUC).
As to `COc1cc2c(NC3CCN(C4CCCCC4)CC3)nc(N3CCCN(C(C)C)CC3)nc2cc1OCCCN1CCCCC1`, the Potency is 11.7 µM (active) in assay [1], 4.68 µM (active) in [2] and 5.25 µM (active) in assay [3]. For the same molecule, the activity in assay [18] was -2.63%; in [20] it was -10.6%; in assay [21], -1.48%. Further, the activity change, negative = inhibition in [19] is 5.88%. The Z-AUC is 1.47 (inactive) in assay [7], 1.1 in assay [7] (setting [22]) and 0.674 in assay [7] (measured here: PEO4 Z-AUC).
Regarding `COC(=O)C1=C(C)NC(c2ncc(F)cc2F)=N[C@H]1c1ccc(F)cc1Cl`, the Potency in assay [1] is 20.8 µM (active); in [2], 14.8 µM (active); in assay [3] it was 13.2 µM (active). Besides, the Potency entry in assay [4], in assay [5] and in assay [6] was “inactive” in each case. Moreover, the values for the Z-AUC in assay [7], in [7] (setting [22]) and in assay [7] (measured here: PEO4 Z-AUC) were 0.0263 (inactive), 0.182 and 1.13, respectively.
